Experimental data: PubChem BioAssay (NCATS)
Inconclusive results are not listed. A call without a number means that no potency is given here. A number with no mark means an inactive call. Calls of active or inactive are those of the source. Calls come from the whole dose curve; as a rule, active = well fitted curve in the direction sought with a large enough effect; inconclusive = small, poorly fitted or top-dose-only effect, or another doubt; inactive = no such curve, though single readings can be large; an effect the other way counts as inactive or inconclusive.

Tests used:
MCC-13 = experiment: qHTS assay to identify novel small-molecules to repurpose for Merkel cell carcinoma treatment (AID 1296009); settings: MCC and control cell lines, CellTiter-Glo viability, 72 h; series mostly up to 46 µM; note: nearly all actives have a fitted effect of over 60% in size; note: potency is the fitted concentration of half-maximal effect
In short: (§1)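 Dose-response viability screen; 72 hr exposure at 37 degree celsius; CellTiter-Glo added, 10 min room temperature, luminescence read; RLUs scaled between no-cell and DMSO wells.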

MCC-26 = experiment: as above; settings: MCC and control cell lines, CellTiter-Glo viability, 72 h; series mostly up to 46 µM
In short: as §1

UISO = experiment: as above; settings: MCC and control cell lines, CellTiter-Glo viability, 72 h; series mostly up to 46 µM
In short: as §1

C33A = experiment: Primary qHTS to identify gynecologic anti-cancer compounds using libraries of approved drugs and bioactive compounds (AID 1345084); settings: Gynecologic cancer cell panel viability, ATPlite luminescence, 48 h; series mostly up to 57.5 µM; note: nearly all actives have a fitted effect of over 55% in size
In short: (§2)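 Cells, 1,000 per well, plated 16 h, then exposed 48 h at 37 C to compounds. Viability by ATPlite luminescence after 15 min at room temperature.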

CAOV3 = experiment: as above; settings: Gynecologic cancer cell panel viability, ATPlite luminescence, 48 h; series mostly up to 57.5 µM
In short: as §2

CASKI = experiment: as above; settings: Gynecologic cancer cell panel viability, ATPlite luminescence, 48 h; series mostly up to 57.5 µM
In short: as §2

MKL-1 = experiment: qHTS assay to identify novel small-molecules to repurpose for Merkel cell carcinoma treatment (AID 1296009); settings: MCC and control cell lines, CellTiter-Glo viability, 72 h; series mostly up to 46 µM; note: nearly all actives have a fitted effect of over 60% in size; note: potency is the fitted concentration of half-maximal effect
In short: as §1

MKL-2 = experiment: as above; settings: MCC and control cell lines, CellTiter-Glo viability, 72 h; series mostly up to 46 µM
In short: as §1

WaGa = experiment: as above; settings: MCC and control cell lines, CellTiter-Glo viability, 72 h; series mostly up to 46 µM
In short: as §1

NIH3T3 = experiment: as above; settings: MCC and control cell lines, CellTiter-Glo viability, 72 h; at 44.8 µM (top of the series)
In short: as §1

SMILES	Potency (MCC-13)	Potency (MCC-26)	Potency (UISO)	Potency (C33A)	Potency (CAOV3)	Potency (CASKI)	Potency (MKL-1)	Potency (MKL-2)	Potency (WaGa)	outcome (NIH3T3)
NCCNc1cccc2ccccc12	inactive	inactive	inactive	inactive	inactive	inactive				
CCCCCCCCCCC[C@@H](C[C@@H]1OC(=O)[C@H]1CCCCCC)OC(=O)[C@H](CC(C)C)NC=O	inactive		inactive	inactive	inactive	inactive	inactive	inactive	inactive	
CO[C@H]1C=CO[C@@]2(C)Oc3c(C)c(O)c4c(O)c(c(/C=N/N5CCN(C)CC5)c(O)c4c3C2=O)NC(=O)/C(C)=C\C=C[C@H](C)[C@H](O)[C@@H](C)[C@@H](O)[C@@H](C)[C@H](OC(C)=O)[C@@H]1C	inactive	inactive		inactive		inactive	21.1 µM (active)			
CC(=O)Nc1ccc(OC(=O)c2ccccc2OC(C)=O)cc1	inactive		inactive	inactive	inactive	inactive	inactive	inactive	inactive	inactive
CCCCCCCCCCCCSCCOCCO	inactive	inactive	inactive	inactive	inactive	inactive		inactive	inactive	
O=C1C(=O)c2ccccc2C(O)=C1C1CCC(c2ccc(Cl)cc2)CC1 (centres undefined)	inactive		inactive	inactive	inactive	inactive	inactive	inactive	inactive	
COc1ccccc1N1CCN(CCCCNC(=O)c2ccc(-c3ccc(C(C)=O)cc3)cc2)CC1	inactive		inactive	inactive	inactive	inactive	inactive	inactive	inactive	
OCCOCCN1CCN(C2=Nc3ccccc3Sc3ccccc32)CC1	inactive		inactive	inactive		inactive	inactive	inactive	inactive	
